Assay outcomes: PubChem, Center for Chemical Genomics, University of Michigan
This excerpt belongs to a sample that is enriched for hits.
Dicer processing = inhibitors of human Dicer processing of pre-microRNA | AID 1347074 | actives 6% (n = 47,000) | Q9UPY3 | z-score at 25 µM | cat-ELCCA pre-miR-21 Dicer processing, chemiluminescence; stronger effect = higher value; in the data active means z-score above about 3, passing the limit was not always enough;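 further: plate controls were vehicle for no effect and no enzyme for full effect; higher signal means more uncleaved substrate so more Dicer inhibition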
* hit, by the source's call.

SMILES | Dicer processing
O=C1c2ccccc2C(=O)C1(c1ccccc1)[N+](=O)[O-] | 3.08*
CC(C)c1ccc(N2C(=O)C3C4C=CC(CC4)C3C2=O)cc1 (stereo unspecified) | 3.55*
CCOC(=O)/C(C#N)=C(\NC)SC | 1.32
C=C(C)C1CC=C(C)C(OC(=O)c2ccccc2C(=O)O)C1 (stereo unspecified) | 1.37
C=CCc1c(C)nc(SC)nc1Nc1ccc(C(=O)OCC)cc1 | -0.05
c1ccc(C2Oc3ccccc3C3CC(c4cccnc4)=NN32)cc1 (stereo unspecified) | 0.1
O=C(O)CCC(=O)Nc1ccc(C(=O)O)c(O)c1 | 6.1*
COc1ccccc1NC(=O)c1c(NC(=O)c2ccco2)sc2c1CCC2 | 0.05
N#Cc1c(-c2ccc(Cl)cc2)[nH]c(SCc2ccccc2)nc1=S | 3.55*
CSc1sc(C(=O)NC(=O)NCc2cccnc2)c(C)c1-c1ccno1 | -1.59
CC1=NN(c2ccc(C(=O)O)cc2)C(=O)C1 | -2.24
O=C(Cn1nc(C(F)(F)F)c2c1CCCC2)N1CCCc2ccccc21 | 0.09
c1ccc(-c2nsc(N3CCCC3)n2)cc1 | 3.01*
Cc1nn(C(=O)c2ccc([N+](=O)[O-])cc2)c(C)c1Cc1csc2ccc(Cl)cc12 | 0.62
CCCc1cnc(N2CCN(S(=O)(=O)c3ccc(CNC(=O)c4ccccc4)s3)CC2)nc1 | 1.18
COc1ccc(N2C(=O)C3C(c4ccccc4)OC4(C(=O)c5ccccc5C4=O)C3C2=O)cc1OC (stereo unspecified) | -0.1
CCSc1sc(C(=O)OC)c2c1/C(=N/O)CC(C)(C)C2 | 2.54
Cn1cc(/C(N)=N/OC(=O)c2ccc(Cl)cc2)c(=O)n(Cc2ccccc2)c1=O | 0.74
CCn1c(NCc2cc(OC)ccc2OC)nc2ccccc21 | 2.78
O=C(O)CCCc1ccc2ccc3cccc4ccc1c2c34 | 4.03*
CC(C)(C)OC(=O)N[C@@H](CCC(N)=O)C(=O)OCc1ccc(CC(=O)O)cc1 | 0.5
CCO/C=C1/SC(=S)N(c2cc(OC)cc(C(F)(F)F)c2)C1=O | -2.21
Cc1cc(=O)oc2cc(NS(=O)(=O)c3cccs3)ccc12 | -1.83
COc1ccc(C2/C(=C(\O)c3ccc(C)cc3)C(=O)C(=O)N2CCCN(C)C)cc1 (stereo unspecified) | 2.48
NNC(=O)CSc1nnc2nnc3ccccc3n12 | -0.86
SMILES | Dicer processing
CCCCNC(=O)n1ccc(-c2nn(-c3ccc(F)cc3)ccc2=O)n1 | 1.45
Nc1ccccc1NC(=S)Nc1ccccc1C(F)(F)F | 1.82
O=C(Nc1nc2c(s1)CCc1ccccc1-2)c1cccc(F)c1 | -0.17
Cn1nc(C(F)(F)F)cc1-c1ccc(/C=C(\C#N)S(=O)(=O)c2ccc(C(F)(F)F)cn2)s1 | 1.57
NC(N)=NC(N)=Nc1ccccc1 | -0.24
CC(C)(C)c1cc2nc(C(F)(F)F)cc(N3CCNCC3)n2n1 | 0.27
Cc1ccc2c(c1)-c1cc(C)nn1C(c1ccc(C(=O)O)cc1)N2 (stereo unspecified) | 2.48
Cc1cc2n(n1)C(c1ccc(N3CCOCC3)cc1)Nc1c(C)cccc1-2 (stereo unspecified) | 3.84*
COc1ccc(-c2cn(C(=O)c3cccs3)nc2C)cc1 | -0.56
Cc1ccc(-c2cc3nc(-c4ccco4)cc(C(F)(F)F)n3n2)cc1 | -1.33
Cc1cc(S(=O)(=O)c2ccc([N+](=O)[O-])cn2)c(Cl)cc1Cl | -0.85
CCOC(=O)/C(C#N)=C/C=C(/c1ccc(Cl)cc1)N1CCSCC1 | 1.49
COC(=O)C(O)(NC(=O)c1ccccc1C)C(F)(F)F (stereo unspecified) | 0.9
COc1ccc(OC)c(Sc2ccc([N+](=O)[O-])cc2)c1 | 4.48*
COc1cc(Sc2ccc(Cl)cc2)ccc1[N+](=O)[O-] | -0.52
O=C(CSc1nc2ccccc2nc1N1CCCCC1)N1CCN(C2CCCC2)CC1 | 1.38
Cn1ccnc1SCC(=O)Nc1nc2c(s1)C(=O)CC(C)(C)C2 | 1.54
Clc1ccc(/C=N/Nc2ccc(-c3cnco3)cc2)cc1 | -3.38
COc1ccc(C2CC(=O)C3=C(C2)Nc2ccccc2NC3c2ccc3c(c2)OCO3)cc1OC (stereo unspecified) | 2.07
O=C(Nc1ccc(-c2nc3ncccc3o2)cc1)c1ccc([N+](=O)[O-])o1 | 0.38
Cc1nn2c(=O)c(NC(=O)c3ccccc3)cnc2s1 | -2.1
COc1ccc(S(=O)(=O)N2CCN(S(=O)(=O)c3ccccc3)CC2)cc1 | 0.85
O=C1C2C3c4ccccc4C(C(=O)O)(c4ccccc43)C2C(=O)N1c1ccccc1 (stereo unspecified) | 0.12
N#Cc1c(-c2cccs2)c2c([nH]c1=O)CCCC2 | -1.09
c1ccc(-c2nnc(-c3ccccc3)o2)cc1 | 1.15
SMILES | Dicer processing
O=C(CN1C(=O)c2cccc3cccc1c23)N1CCN(c2ccc(F)cc2)CC1 | -0.9
CC(=O)Nc1ccc(NC(=O)CCC(=O)O)cc1 | -1.33
CNS(=O)(=O)c1ccc(C)c(-c2nnc3c4ccccc4c(C)nn23)c1 | 4.45*
COC(=O)c1sc(N2C(=O)c3oc4ccc(C)cc4c(=O)c3C2c2ccc(F)cc2)nc1C (stereo unspecified) | 0.77
COc1ccc(C2C3=C(CC(C)(C)CC3=O)Nc3cc(OC)c(OC)cc32)cc1 (stereo unspecified) | 0.92
Nc1nc(-c2cccs2)cs1 | -0.87
CSc1nnc2c(n1)OC(C)=Nc1ccccc1-2 | 0.37
O=C1C(=O)N(Cc2cccnc2)C(c2ccccc2Cl)/C1=C(\O)c1ccc(Cl)cc1 (stereo unspecified) | -0.01
CC1=C(C(=O)OC(C)C)C(c2coc3ccccc3c2=O)C2=C(CC(c3cccs3)CC2=O)N1 (stereo unspecified) | 3.27*
COCCCN=C1NC(=O)C(CC(=O)Nc2ccccc2Cl)S1 (stereo unspecified) | 3.12*
COC(=O)c1csc(S(=O)(=O)N2CCCC2)c1OC | -1.85
O=C(OC1CC1(Cl)Cl)c1ccccc1 (stereo unspecified) | -0.63
CCOc1cc(C2C(C(=O)OC)=C(C)NC3=C2C(=O)c2ccccc23)cc(Cl)c1O (stereo unspecified) | 2.9
Cc1cccc(Nc2nc(=O)[nH]nc2C)c1C | -0.15
Cc1[nH]nc2c1C(c1cccc(Br)c1)C(C#N)=C(N)O2 (stereo unspecified) | -2.45
CCCC(=O)c1ccc(NC(C)=O)cc1O | 0.35
O=C(CSc1nc2ccccc2nc1N1CCCC1)NCc1ccco1 | 1.72
CC(C)S(=O)(=O)c1csc(NC(=O)Nc2c(Cl)cc(Cl)cc2Cl)c1Cl | 0.24
CCSCCOC(=O)C1=C(C)NC2=C(C(=O)CCC2)C1c1ccc(F)cc1 (stereo unspecified) | 6.41*
COc1ccccc1N1CC(C)(C)C(=O)NC1=S | 6.22*
Cc1ccc(OCCN2C(=O)C(=O)c3cc(C)ccc32)cc1 | 3.13*
CCc1ccc(S(=O)(=O)N2CCN(Cc3ccc4c(c3)OCO4)CC2)cc1 | -3.52
Fc1ccc(CN2C3=NCCN3c3ccccc32)cc1 | 7.44*
